Hits are enriched below; roughly 6.5% of the tested compounds scored in any of these assays.
A340 absorber = compounds absorbing at 340 nm. AID 708. fold change at 10 µM. 65,000 tested, under 10 active. compound absorbance at 340 nm, fold over control;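 active means at 10 µM dose, initial 340 nm absorbance at least 2 fold that of control wells; inactive means change under 2 fold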;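 further: initial absorbance extrapolated from kinetic A340 decline of NADH oxidation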
PMK inhibit = inhibitors of Streptococcus pneumoniae phosphomevalonate kinase; inhibition, % at 10 µM; 0.49% of 65,000 active; AID 539; purified PMK, PK/LDH-coupled NADH absorbance 340 nm;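 active means top-ranked compounds by inhibition in the single 10 µM screen, taking a fixed number of the strongest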;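 further: 0% = full reaction with DMSO carrier and 100% = background rate without enzyme reaction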
Spn MK inh = blocks S. pneumoniae mevalonate kinase. purified MK, PK/LDH-coupled NADH absorbance 340 nm. inhibition, % at 10 µM. 0.48% of 65,000 active;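 active means ranked among the strongest by inhibition in the single 10 µM screen, a fixed top-ranked set picked for dose follow-up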
Autofluor 339 = intrinsic fluorescence of library compounds, ex339/em460 – biochemical, MLSMR library, data from DPM-DC assay, artefact control, profiling panel | compound autofluorescence, ex339/em460 nm, NADH buffer; stronger effect = higher value; 1 = no-compound wells, NADH background | fluorescence fold increase at 10 µM | 5.5% of 65,000 active;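 active means at 10 µM, mean starting fluorescence two-fold or more over control wells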;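 further: signal is the first read of a kinetic run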
DPM-DC inhibit = blocks S. pneumoniae diphosphomevalonate decarboxylase; 0.49% of 65,000 active; calls only at 10 µM; purified DPM-DC, PK/LDH coupled NADH fluorescence; AID 556;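 active means the 320 compounds with the highest percent inhibition in the single-dose primary screen, excluding strongly autofluorescent ones, cut at about 32% in these data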;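 further: kinetic rate of NADH fluorescence loss reporting ADP formed by the decarboxylase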
NADH coupling = blocks coupling enzymes of NAD/NADH assays | IC50, µM (doses to about 10 µM), for inactives: top-dose inhibition | coupled PK/LDH NADH assays, four targets | 0.02% of 65,000 active | AID 774;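 active means single-dose screening hits from any of four coupled enzyme assays that gave an IC50 when retested across doses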;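 further: the DPM-DC format reads NADH fluorescence rather than 340 nm absorbance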
* = called active by the depositor; [ ] = dose if it differs, or a comment.

For COc1ccccc1N1CCN(Cc2ccc(OC)c(OC)c2OC)CC1 the results were A340 absorber 1.07, PMK inhibit 0.0, Spn MK inh 47.0*, Autofluor 339 1.09, DPM-DC inhibit inactive and NADH coupling 16.0%.
O=C(O)c1cc(-c2cccs2)nc2cc3c(cc12)OCCO3 was read as A340 absorber 1.11, PMK inhibit 0.0, Spn MK inh 11.0, Autofluor 339 2.15* and NADH coupling 6.0%.
For CCn1c(SC(=O)NC2CCCCC2)nnc1-c1cccs1 the results were A340 absorber 1.03, PMK inhibit 25.0*, Spn MK inh 11.0, Autofluor 339 1.93 and NADH coupling 18.0%.
Screening Clc1ccc(C2CC(c3cccs3)n3ncnc3N2)c(Cl)c1 (stereo not given) returned A340 absorber 1.05, PMK inhibit 0.0, Spn MK inh 4.0, Autofluor 339 1.09, DPM-DC inhibit inactive and NADH coupling 1.0%.
CCN(CC)c1ccc2c(C)c(-c3ccc(N)cc3)c(=O)oc2c1 was read as A340 absorber 0.98, PMK inhibit 12.0, Spn MK inh 1.0, Autofluor 339 2.47* and NADH coupling 6.0%.
Cc1ccsc1CN1CCN(c2ccccn2)CC1 was read as A340 absorber 1.04, PMK inhibit 0.0, Spn MK inh 45.0*, Autofluor 339 1.09, DPM-DC inhibit inactive and NADH coupling 15.0%.
Cc1occc1C(=O)Nc1sc2c(c1C(N)=O)CCCCC2 was read as A340 absorber 1.08, PMK inhibit 2.0, Spn MK inh 1.0, Autofluor 339 1.21, DPM-DC inhibit inactive and NADH coupling 2.0%.
For CCn1c(SCC(=O)Nc2ccc(NC(C)=O)cc2)nnc1C1CC1 the results were A340 absorber 0.98, PMK inhibit 19.0, Spn MK inh 7.0, Autofluor 339 1.09, DPM-DC inhibit inactive and NADH coupling 10.0%.
`Cc1ccc(C(=O)Nc2cnc3sc(C)nn3c2=O)cc1` gave A340 absorber 1.06, PMK inhibit 5.0, Spn MK inh 7.0, Autofluor 339 1.07, DPM-DC inhibit inactive and NADH coupling 6.0%.
Screening c1ccc2c(N3CCCCC3)nc(N3CCCCC3)nc2c1 returned A340 absorber 1, PMK inhibit 12.0, Spn MK inh 0.0, Autofluor 339 1.52, DPM-DC inhibit inactive and NADH coupling 7.0%.
O=C(NCc1ccco1)c1ccc2c(=O)n(CC3CCCO3)c(=S)[nH]c2c1 (stereo not given) was read as A340 absorber 1, PMK inhibit 10.0, Spn MK inh 5.0, Autofluor 339 1.03, DPM-DC inhibit inactive and NADH coupling 2.0%.
`c1ccc(N2CCN(c3nc4ccccc4n4nnnc34)CC2)cc1` gave A340 absorber 1.06, PMK inhibit 15.0, Spn MK inh 0.0, Autofluor 339 1.78, DPM-DC inhibit inactive and NADH coupling 5.0%.
For COC(=O)c1cc(-c2ccc3c(c2)OCO3)nc2ccccc12 the results were A340 absorber 1.11, PMK inhibit 8.0, Spn MK inh 8.0, Autofluor 339 2.19* and NADH coupling 8.0%.
For CN(Cc1ccccc1)c1nc2c(c(=O)[nH]c(=O)n2C)n1C the results were A340 absorber 1, PMK inhibit 12.0, Spn MK inh 10.0, Autofluor 339 1.02, DPM-DC inhibit inactive and NADH coupling 7.0%.
CCOC(=O)c1cc2c(=O)n3cccc(C)c3nc2n(CCc2ccccc2)c1=N was read as A340 absorber 0.98, PMK inhibit 5.0, Spn MK inh 4.0, Autofluor 339 2.27*, DPM-DC inhibit active[fluoresces] and NADH coupling 3.0%.
`O=C(Cc1cn2ccsc2n1)OCc1nc2ccccc2s1` gave A340 absorber 1.01, PMK inhibit 25.0*, Spn MK inh 1.0, Autofluor 339 1.02, DPM-DC inhibit inactive and NADH coupling 9.0%.
`CC1=C(C(=O)OC(C)C)C(c2ccccn2)n2ncnc2N1` (stereo not given) gave A340 absorber 0.99, PMK inhibit 10.0, Spn MK inh 5.0, Autofluor 339 1.03, DPM-DC inhibit inactive and NADH coupling 3.0%.
COc1nc(-c2ccccc2)ccc1-c1noc(-c2ccc(F)cc2)n1 was read as A340 absorber 1.07, PMK inhibit 17.0, Spn MK inh 9.0, Autofluor 339 3.84* and NADH coupling 13.0%.
For CCCCC(=O)Nc1ccc(C(=O)NCC(=O)OC)cc1 the results were A340 absorber 1, PMK inhibit 6.0, Spn MK inh 12.0, Autofluor 339 1.13, DPM-DC inhibit inactive and NADH coupling 7.0%.
Screening CCOC(=O)c1ccccc1NC(=O)c1cc2sccc2n1C returned A340 absorber 1.02, PMK inhibit 9.0, Spn MK inh 5.0, Autofluor 339 2.57*, DPM-DC inhibit inactive and NADH coupling 4.0%.
For CCNC(=O)c1cc2c(=O)n3cccc(C)c3nc2n(Cc2ccc(C)cc2)c1=N the results were A340 absorber 1.03, PMK inhibit 11.0, Spn MK inh 7.0, Autofluor 339 3.8* and NADH coupling 9.0%.
COc1ccccc1NC(=O)c1oc2ccccc2c1NC(=O)c1cc(OC)c(OC)c(OC)c1 was read as A340 absorber 1.01, PMK inhibit 3.0, Spn MK inh 0.0, Autofluor 339 3.24* and NADH coupling 1.0%.
`CS(=O)(=O)N(CC(=O)N1CCN(c2ccccc2)CC1)C1CCCCC1` gave A340 absorber 1.07, PMK inhibit 36.0*, Spn MK inh 15.0, Autofluor 339 1.12, DPM-DC inhibit inactive and NADH coupling 18.0%.
For COc1ccc2[nH]cc(C(=O)CN3CCCC(C)C3)c2c1 (stereo not given) the results were A340 absorber 1.08, PMK inhibit 25.0*, Spn MK inh 4.0, Autofluor 339 1.15, DPM-DC inhibit inactive and NADH coupling 10.0%.
O=C(CC(C(=O)N1CCc2ccccc21)n1ccnc1)N1CCc2ccccc2C1 (stereo not given) was read as A340 absorber 0.98, PMK inhibit 17.0, Spn MK inh 0.0, Autofluor 339 1.05, DPM-DC inhibit inactive and NADH coupling 6.0%.
For COc1ccccc1-c1nnc(NC(=O)c2ccc(S(=O)(=O)N(C)C)cc2)o1 the results were A340 absorber 1.05, PMK inhibit 14.0, Spn MK inh 8.0, Autofluor 339 1.01, DPM-DC inhibit inactive and NADH coupling 10.0%.
For Clc1ccc2nc(NC3=NCN(CCN4CCOCC4)CN3)nc(-c3ccccc3)c2c1 the results were A340 absorber 1, PMK inhibit 14.0, Spn MK inh 14.0, Autofluor 339 2.23*, DPM-DC inhibit inactive and NADH coupling 17.0%.
Screening CCCS(=O)(=O)n1nc(-c2ccc(OC)cc2OC)cc1N returned A340 absorber 1.07, PMK inhibit 1.0, Spn MK inh 4.0, Autofluor 339 1.1, DPM-DC inhibit inactive and NADH coupling 2.0%.
`CCCCNC(=O)CCC(=O)Nc1ccc2nc(N3CCOCC3)cc(C)c2c1` gave A340 absorber 1.01, PMK inhibit 8.0, Spn MK inh 7.0, Autofluor 339 4.7* and NADH coupling 8.0%.

Source: PubChem
